Experimental data published in PubChem BioAssay (NCATS).
Records with an inconclusive call do not appear. Where a call stands in place of a potency, no number is given. Values without a mark were called inactive. The source made the active and inactive calls. Calls come from the whole dose curve; as a rule, active = well fitted curve in the direction sought with a large enough effect; inconclusive = small, poorly fitted or top-dose-only effect, or another doubt; inactive = no such curve, though single readings can be large; an effect the other way counts as inactive or inconclusive. Where a SMILES comes first, the peptide text is derived from it. The star is where a group is joined. Boc = CC(C)(C)OC(=O)*

What was measured:
[1] = tested on: Zika virus NS2B-NS3 protease; assay: Primary screen GU AMC qHTS for Zika virus inhibitors (AID 1347154); note: nearly all actives have a fitted effect of over 70% in size; note: potency is the fitted concentration of half-maximal effect
Method in brief: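 Unlinked Zika NS2B hydrophilic domain/NS3 protease domain noncovalent complex (25 nM final) in 10 mM Tris-HCl pH 8.0, 0.01% Tween 20, with AMC peptide substrate. Fluorescence (ex 340, em 450 nm) change over 15 min, room temperature; percent inhibition fitted to 4-parameter Hill equation.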

[2] = Primary qHTS for small molecule stabilizers of the endoplasmic reticulum resident proteome: Secreted ER Calcium Modulated Protein (SERCaMP) assay (AID 1508630)
Method in brief: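 GLuc-SERCaMP-expressing SH-SY5Y cells, pretreated 16 h with compound, are challenged with thapsigargin to empty ER calcium stores; after 4 h, coelenterazine is added directly to the medium and luminescence is imaged.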

Compound	Potency [1]	Potency [2]	activity change, negative = inhibition [1]	activity change, negative = inhibition [2]
COc1cc2ncnc(Nc3ccc(Cl)cc3F)c2cc1OC	inactive	inactive		
Nc1c(S(=O)(=O)O)cc(Nc2cccc3ccccc23)c2c1C(=O)c1ccccc1C2=O	inactive	inactive		
CCCCC/C=C\C/C=C\CCCCCCCCCC(=O)O			-1.98% [at 6.83 µM]	-7.65% [at 3.88 µM]
O=C(O)COc1ccc(OCCNC[C@H](O)COc2ccccc2)cc1	inactive	inactive		
c1ccc(Oc2nc(NC3CCCCC3)c3[nH]cnc3n2)cc1	inactive	inactive		
CCCCCCCCCCCCCCC(F)C(=O)O (configuration not stated)			19.7% [at 6.83 µM]	10.1% [at 3.88 µM]
Cn1cnc2nc(NCCO)nc(NCc3ccccc3)c21	inactive	inactive		
O=Cc1c2[nH]c3ccccc3c2cc2[nH]c3ccccc3c12	inactive	inactive		
CC/C=C\C/C=C\C/C=C\CCCCCCCCCCCC(=O)O			-2.15% [at 6.83 µM]	10.3% [at 3.88 µM]
c1ccc(CN(CCN(Cc2ccccn2)Cc2ccccn2)Cc2ccccn2)nc1	inactive	inactive		
NC(C(=O)O)[C@H](O)C(=O)O (some centres not stated)	inactive	inactive		
COc1ccc2[nH]cc(CCNC(=O)C3CC3)c2c1	inactive	inactive		
O=C(O)CCc1cc(I)c(O)c(I)c1	inactive	inactive		
COc1oc(=O)c2cc(N)ccc2c1Cl	inactive	inactive		
CCCCC[C@H](O)/C=C/[C@@H]1[C@@H](CC(=O)CCCCC(=O)O)[C@@H](O)C[C@H]1O			7.57% [at 6.83 µM]	35.8% [at 3.88 µM]
Cc1nc(N=Nc2cc([N+](=O)[O-])ccc2Cl)c(COP(=O)(O)O)c(C=O)c1O	inactive	inactive		
NCCn1oc(=O)[nH]c1=O	inactive	inactive		
COc1c(O)cc2oc(-c3ccc(O)cc3)cc(=O)c2c1O	inactive	inactive		
C[C@H](NC(=O)CNC(=O)[C@@H](NC(=O)[C@H](Cc1ccccc1)NC(=O)CNC(=O)CNC(=O)[C@@H](N)Cc1ccccc1)[C@@H](C)O)C(=O)N[C@@H](CCCN=C(N)N)C(=O)N[C@@H](CCCCN)C(=O)N[C@@H](CO)C(=O)N[C@@H](C)C(=O)N[C@@H](CCCN=C(N)N)C(=O)N[C@H](CN)CCCCN (HELM PEPTIDE1{F.G.G.F.T.G.A.R.K.S.A.R.[NCCCC[C@@H](CN)N[*:1]]}$$$$V2.0)			1.78% [at 6.83 µM]	-10.3% [at 3.88 µM]
CC1=C(/C=C/C(C)=C/C=C/C(C)=C\CO)C(C)(C)CCC1	inactive	inactive		
CCCCc1nc2ccn(CC(=O)N(C)C)c(=O)c2n1Cc1ccc(-c2ccccc2-c2nn[nH]n2)cc1	inactive	inactive		
CC(=O)OCOC(c1ccc2ccccc2c1)P(=O)(OCOC(C)=O)OCOC(C)=O (configuration not stated)	inactive	inactive		
CC(C)[C@H](NC(=O)CNC(=O)OC(C)(C)C)C(=O)N[C@H](C=O)C(C)C (Boc-Gly-Val-Val-aldehyde)	inactive	inactive		

Compound	Potency [1]	Potency [2]	activity change, negative = inhibition [1]	activity change, negative = inhibition [2]
OCc1cc2c(cn1)[nH]c1ccccc12	26.7 µM (active)	inactive		
CC(C)[C@@H]1NC(=O)[C@H](Cc2ccccc2)NC(=O)[C@@H](CC(=O)O)NC(=O)CNC(=O)[C@H](CCCNC(=N)N)NC1=O	inactive	inactive		
COc1ccc(CC(N)C(=O)NC2C(O)[C@H](n3cnc4c(N(C)C)ncnc43)O[C@@H]2CO)cc1 (some centres not stated)	inactive	inactive		
CCCCCC(=O)/C=C/C=C\CCCCCCCC(=O)O			0.325% [at 0.59 µM]	-7.64% [at 0.478 µM]
CC[C@]1(O)C[C@@H]2CN(CCc3c([nH]c4ccccc34)[C@@](C(=O)OC)(c3cc4c(cc3OC)N(C)C3[C@]45CCN4CC=C[C@](CC)(C45)[C@@H](OC(C)=O)[C@]3(O)C(=O)OC)C2)C1 (some centres not stated)	inactive	inactive		
Nc1nc2c(ncn2[C@@H]2O[C@H](COP(=O)(O)OP(=O)(O)OP(=O)(O)O)[C@@H](O)C2O)c(=O)[nH]1 (some centres not stated)	inactive	inactive		
NC1(C(=O)O)CCc2cc(P(=O)(O)O)ccc21 (configuration not stated)	inactive	inactive		
CC(=O)OCOC(=O)CN(CC(=O)OCOC(C)=O)c1ccccc1OCCOc1ccccc1N(CC(=O)OCOC(C)=O)CC(=O)OCOC(C)=O	inactive	inactive		
OC[C@H]1O[C@@H](n2cnc3c(N[C@H]4C[C@H]5CC[C@@H]4C5)ncnc32)[C@H](O)[C@@H]1O	inactive	inactive		
CCCCCCCCCCCCCCCC(=O)N[C@@H](COP(=O)(O)O)C(=O)O			6.63% [at 6.83 µM]	2.76% [at 3.88 µM]
O=C(O)c1ccncc1	inactive	inactive		
CS(=O)(=O)Nc1c(O)ccc2c1CCCC2C1=NCCN1 (configuration not stated)	inactive	inactive		
CCCCCCCCCC(=O)N[C@H](CN1CCOCC1)[C@H](O)c1ccccc1			6.71% [at 6.83 µM]	9.26% [at 3.88 µM]
N#C/C(=C\c1cc(Cl)cc(Cl)c1)c1cccnc1	inactive	inactive		
NC1=NC2C(N=C(Br)N2[C@@H]2O[C@H]3COP(=O)(O)O[C@@H]3[C@@H]2O)C(=O)N1 (some centres not stated)	inactive	inactive		
COC(=O)[C@@H](c1ccccc1Cl)N1CCc2sccc2C1	inactive	inactive		
Nc1ncnc2c1ncn2[C@@H]1O[C@H](COP(=O)(O)OP(=O)(O)OC[C@H]2OC(O)[C@H](O)[C@@H]2O)[C@@H](O)[C@H]1O (some centres not stated)	inactive	inactive		
CC[C@H](C)[C@H](NC(=O)[C@H](CCCN=C(N)N)NC(=O)[C@H](CCCN=C(N)N)NC(=O)[C@H](CC(C)C)NC(=O)[C@H](Cc1ccccc1)NC(=O)CNC(=O)CN)C(=O)N[C@@H](CCCN=C(N)N)C(=O)N1CCC[C@H]1C(=O)N[C@@H](CCCCN)C(=O)N[C@@H](CC(C)C)C(=O)N[C@@H](CCCCN)C(=O)O			11.9% [at 6.83 µM]	-2.68% [at 3.88 µM]
CC(C)n1cnc2c(NCc3ccccc3)nc(NCCO)nc21	inactive	inactive		
CS/C(N)=C(C#N)/C(C#N)=C(\N)SC	inactive	inactive		
Nc1ncnc2c1ncn2[C@H]1O[C@@H](CSCC[C@@H](N)C(=O)O)[C@H](O)[C@@H]1O	inactive	inactive		
COC(=O)/C=C/c1cccc(N(Cc2ccc(-c3ccc(N(C)C)cc3)cc2)C(=O)C2CCCCC2)c1	inactive	inactive		
COC(=O)c1csc(C(=O)c2c[nH]c3ccccc23)n1	inactive	inactive		
